Among all 340,000 compounds or so, about 12,000 (3.5%) were called active. About 18% were inconclusive and are not listed. Calls follow the shape of the dose curve; as a rule, active = well fitted inhibition curve with a large enough effect; inconclusive = small, poorly fitted or top-dose-only effect, or another doubt; inactive = no such curve, though single readings can be large or run the other way. Shown is part of a subset that was picked to be rich in actives. Where a call stands in place of a potency, no number is given.
assay: qHTS Assay for Inhibitors of Hepatitis C Virus (HCV); conditions: Huh7.5.1 HCVcc-Cre infection, luciferase reporter, 44 h; series mostly up to 41.8 µM
Summary of the method: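 Seed cells (1,000/well) for 4 h; treat with compound and infect with HCVcc-Cre, moi about 0.5. Incubate 44 h, then detect luciferase activity.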
Potency is read from the fitted curve at half-maximal effect.

For `COc1ccccc1NS(=O)(=O)c1ccc(C)c(C(=O)NNC(=O)c2csc(N3CCOCC3)n2)c1`, which Potency is on record?
Its Potency is “inactive”.

With `O=C(CCCCCCCC(=O)N1CCCCC1)N1CCCCC1` as the molecule, how does the Potency read?
Its Potency is “inactive”.

For `Cc1ccc2nc(Nc3ccccc3O)nc(-c3ccccc3)c2c1`, which Potency is on record?
The Potency was “inactive”.

Which Potency does the source give for `CC1=C(C(=O)OC(C)(C)C)C(c2ccc(Br)cc2)NC(=O)N1CCCC(=O)O` (stereo unspecified) here?
The Potency was “inactive”.

For `NC(=O)C1CCN(C(=O)COc2cccc3cccnc23)CC1`, which Potency is on record?
Its Potency is “inactive”.

Which Potency does the source give for `CCCCN1CC(CO)Oc2cccc(F)c2S1(=O)=O` (stereo unspecified) here?
Its Potency is “inactive”.

Which Potency does the source give for `Cc1c(NC(=O)CSc2nnc(-c3cccnc3)n2N)c(=O)n(-c2ccccc2)n1C` here?
Its Potency is “inactive”.

With `CC(C)(C)c1nnc2sc(SCC(O)=C(C#N)c3nc4ccccc4[nH]3)nn2c1=O` as the molecule, how does the Potency read?
Its Potency is “inactive”.

With `CCOc1cccc(C(=O)Nc2nnc(-c3cccs3)s2)c1` as the molecule, how does the Potency read?
Its Potency is “inactive”.

Which Potency does the source give for `CN(C)CC(O)COc1ccc(C(C)(C)c2ccc(OCC(O)CN(C)C)cc2)cc1` (stereo unspecified) here?
The Potency was 10 µM (active).

Which Potency does the source give for `CCOC(=O)Cn1c(SC)nc2sc3c(c2c1=O)CC(C)(C)OC3` here?
Its Potency is “inactive”.

With `CCOC(=O)c1ccc(NC(=O)Cn2cnc3cc(C)c(C)cc32)cc1` as the molecule, how does the Potency read?
The Potency was 3.55 µM (active).

Which Potency does the source give for `COC(=O)[C@H](C)NC(=O)Nc1ccc(OC(F)(F)F)cc1` here?
The Potency was “inactive”.

For `CCOC(=O)C1CCN(C(=O)CSc2cc(=O)n(C)c3ccccc23)CC1`, which Potency is on record?
Its Potency is “inactive”.

Which Potency does the source give for `O=C(c1ccc2nc(N3CCOCC3)sc2c1)N1CCN(c2ccc(Cl)cc2)CC1` here?
The Potency was “inactive”.

Which Potency does the source give for `Cc1ccc(NC(=O)c2cc3ccccc3o2)cc1` here?
The Potency was “inactive”.

Which Potency does the source give for `N=C(N)SCc1cccc2ccccc12` here?
Its Potency is 6.31 µM (active).

With `CCCNS(=O)(=O)c1ccc(CCC(=O)N2CCCC2)cc1` as the molecule, how does the Potency read?
The Potency was “inactive”.

For `COc1cc2c(cc1CNC[C@H]1O[C@@H](n3cnc(C(N)=O)n3)[C@H](O)[C@@H]1O)OCO2`, which Potency is on record?
The Potency was “inactive”.

For `COc1cccc(NC(=O)c2ccccc2SC)c1`, which Potency is on record?
Its Potency is “inactive”.

Which Potency does the source give for `CN(CC(=O)Nc1ccccc1Cl)C(=O)c1ccccc1SCC(=O)N1CCCC1` here?
The Potency was “inactive”.

Which Potency does the source give for `CC(=O)c1ccc(S(=O)(=O)N2CCN(c3nc4c(C)c(C)ccc4cc3C#N)CC2)cc1` here?
Its Potency is 10 µM (active).

With `CC(C)(C)NS(=O)(=O)NC(=O)C1=C(N2CCCC2)COC1=O` as the molecule, how does the Potency read?
Its Potency is “inactive”.

For `COc1ccc(NS(=O)(=O)c2cc(NC(=O)/C=C/c3cc(OC)c(OC)c(OC)c3)ccc2N2CCCCC2)cc1`, which Potency is on record?
Its Potency is “inactive”.

With `COc1cc(OC)cc(C(=O)NCC(=O)OCC(=O)NC(C)CCc2ccccc2)c1` (stereo unspecified) as the molecule, how does the Potency read?
The Potency was “inactive”.

For `O=C(CCNC(=O)c1ccc(Cl)cc1)NC1CCCc2ccccc21` (stereo unspecified), which Potency is on record?
Its Potency is “inactive”.

For `Cc1ccc(C)c(S(=O)(=O)N(C)c2ccc(OC(=O)C3CCN(C(=O)c4ccc(F)cc4)CC3)cc2)c1`, which Potency is on record?
Its Potency is “inactive”.

Which Potency does the source give for `Cc1cc(NC(=O)C(C)N2C(=O)c3ccccc3S2(=O)=O)no1` (stereo unspecified) here?
The Potency was “inactive”.

For `CC(=O)Nc1ccc(NC(=O)C(C)OC(=O)c2ccccc2C(=O)c2ccc(Cl)c([N+](=O)[O-])c2)cc1` (stereo unspecified), which Potency is on record?
The Potency was 11.2 µM (active).

For `CSc1ncccc1C(=O)Nc1ccc2c(c1)OCO2`, which Potency is on record?
Its Potency is “inactive”.

For `CCCn1c(=N)n(CC(=O)c2ccc(Cl)c(Cl)c2)c2ccccc21`, which Potency is on record?
The Potency was 10 µM (active).

Which Potency does the source give for `CC(=O)c1cc(CN2CCC(n3nccc3NC(=O)c3ccccc3Cl)CC2)cs1` here?
Its Potency is “inactive”.

For `CCC1(C)Cc2c(sc3nnn(CC(=O)Nc4ccc(Cl)cc4)c(=O)c23)CO1` (stereo unspecified), which Potency is on record?
The Potency was 11.2 µM (active).

Which Potency does the source give for `NC(=O)C1(Nc2ccccc2Cl)CCCC1` here?
The Potency was “inactive”.

Which Potency does the source give for `Cc1cc(C)c2nc(N3CCCC3)c(C#N)cc2c1` here?
Its Potency is “inactive”.

Which Potency does the source give for `Cc1cccc(NC(=O)c2ccccc2NC(=O)C(C)(C)C)n1` here?
Its Potency is “inactive”.

Which Potency does the source give for `COc1ccccc1CNS(=O)(=O)c1cc(C(=O)NCc2ccccn2)c(Cl)cc1Cl` here?
Its Potency is “inactive”.

Which Potency does the source give for `Cc1cccc(N2CCN(Cc3nc(C4CC4)no3)CC2)n1` here?
The Potency was “inactive”.

For `O=C(COc1ccc([N+](=O)[O-])cc1Cl)Nc1ccc2[nH]c(=O)[nH]c2c1`, which Potency is on record?
Its Potency is “inactive”.

For `CCOc1cc(/C=N/Nc2cc(C)nc3ccc(C)cc23)ccc1O`, which Potency is on record?
Its Potency is 10 µM (active).

For `CNC(=O)N1c2ccccc2C=Cc2ccccc21`, which Potency is on record?
Its Potency is “inactive”.

With `CCN(C(=O)CSc1nnc(-c2ccc(OC(F)F)cc2)n1N)C1CCS(=O)(=O)C1` (stereo unspecified) as the molecule, how does the Potency read?
Its Potency is “inactive”.

With `CC[C@]12c3[nH]c4ccc(Cl)cc4c3CCN1C(=O)[C@@H](CC(=O)NCCCOC)C[C@@H]2C(=O)N1CCN(C(=O)c2ccco2)CC1` as the molecule, how does the Potency read?
The Potency was “inactive”.

For `O=C(NCCc1ccccc1)C1CCN(S(=O)(=O)c2ccc(Br)s2)CC1`, which Potency is on record?
Its Potency is “inactive”.

Which Potency does the source give for `CC(C)(C)Nc1nc(-c2ccccn2)nc2ccccc12` here?
Its Potency is 4.47 µM (active).

With `CC(=O)c1ccc(NC(=O)C2CCCN2S(=O)(=O)c2cccs2)cc1` (stereo unspecified) as the molecule, how does the Potency read?
The Potency was “inactive”.

Which Potency does the source give for `O=C(COC(=O)c1cccnc1Cl)NC(=O)NC1CCCCC1` here?
Its Potency is “inactive”.

With `O=c1oc(-c2ccco2)nc2sc3c(c12)CCCCC3` as the molecule, how does the Potency read?
The Potency was “inactive”.

With `Nc1ccc2c(c1)C(O)c1ccc(Cl)cc1-2` (stereo unspecified) as the molecule, how does the Potency read?
Its Potency is “inactive”.

With `NC(=O)c1ccc(CN2CCC(Cc3ccccc3)CC2)cc1` as the molecule, how does the Potency read?
Its Potency is 11.2 µM (active).

With `Clc1c(OCCCn2ccnc2)ccc2ccccc12` as the molecule, how does the Potency read?
The Potency was 14.1 µM (active).

Which Potency does the source give for `O=C(O)C(CCc1ccccn1)c1ccccc1` (stereo unspecified) here?
The Potency was “inactive”.

Which Potency does the source give for `COc1ccccc1CNS(=O)(=O)c1cc2c3c(c1)CCC(=O)N3CCC2` here?
Its Potency is “inactive”.

Which Potency does the source give for `Cc1cccc(C)c1Nc1nnc(SCC(=O)Nc2sccc2C#N)s1` here?
Its Potency is “inactive”.

For `CCOC(=O)Nc1ccc2c(c1)N(C(=O)CCN1CCN(CCO)CC1)c1ccccc1CC2`, which Potency is on record?
Its Potency is “inactive”.

With `Cn1c(=O)[nH]c(=O)c2c1nc(Br)n2CCCCSc1nc2ccccc2o1` as the molecule, how does the Potency read?
The Potency was 12.6 µM (active).

Which Potency does the source give for `Cn1c(C(=O)NCCN2CCc3ccccc3C2)cc2c(=O)[nH]c3ccccc3c21` here?
Its Potency is “inactive”.

For `CCC1(C)NC(=O)N(CC(=O)N2CCN(c3cccc(Cl)c3)CC2)C1=O` (stereo unspecified), which Potency is on record?
Its Potency is “inactive”.

With `COC(=O)c1ccc(/C=C/c2c(-c3ccc(OC)cc3)sc3ccccc23)cc1` as the molecule, how does the Potency read?
The Potency was “inactive”.

For `O=C(COc1cccnc1[N+](=O)[O-])Nc1ccc(Cl)cc1F`, which Potency is on record?
Its Potency is “inactive”.

Which Potency does the source give for `CCOC(=O)c1ccc(NC(=O)CS(=O)(=O)c2cn(CC)c3ccccc23)cc1` here?
The Potency was 14.1 µM (active).

With `COc1ccc(-c2nc3cc(C)ccn3c2NC2CCCCC2)cc1SC1CCCCC1` as the molecule, how does the Potency read?
The Potency was 3.55 µM (active).

Which Potency does the source give for `CCCn1c(C(=O)c2ccccc2OC)nc2ccccc21` here?
Its Potency is “inactive”.

Which Potency does the source give for `Cc1ccccc1Nc1nc(N)nc(COC(=O)CCC(=O)c2ccc(F)cc2)n1` here?
Its Potency is “inactive”.

For `O=C(CCCO)N/N=C/c1cc(Br)ccc1O`, which Potency is on record?
The Potency was “inactive”.

For `COCC(=O)N1CCc2ccc(NC(=O)c3ccccc3Cl)cc2C1`, which Potency is on record?
Its Potency is “inactive”.

Source: PubChem BioAssay AID651820 (National Center for Advancing Translational Sciences (NCATS), 2012)
